Test [1] can be described thus: qHTS assay to identify small molecule agonists of the hypoxia (HIF-1) signaling pathway - cell viability counter screen (AID 1224844; calls by dose curve; note: nearly all actives have a fitted effect of over 50% in size; note: potency is the fitted concentration of half-maximal effect). The method, boiled down: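 ME-180 HRE-bla cells, 2,000/well, 0.5% dialyzed FBS; 5 hr settle, 17 hr compound at 37C/5% CO2; CCF4-AM reporter read first, then CellTiter-Glo luminescence after 30 min RT.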
Background: Quantitative high-throughput screening tests each substance at several concentrations.

Test [2] can be described thus: qHTS assay to identify small molecule agonists of H2AX (AID 1224845; active = well fitted activation curve with a large enough effect in the signal ratio in the repeat runs, not every such curve was filed as active; the % refers to the signal ratio; note: potency is the fitted concentration of half-maximal effect). The method, boiled down: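 Wild-type CHO-K1 cells plated overnight, then exposed 3 hr at 37C to compounds at 15 concentrations (0.76% DMSO). Lysed, then HTRF anti-pH2AX(S139)-cryptate/anti-H2AX-d2 detection after 24 hr at room temperature; emissions 665 and 620 nm.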
The nature of test [3]: qHTS assay to identify small molecule agonists of H2AX - cell viability counter screen (AID 1224847; calls by dose curve; note: nearly all actives have a fitted effect of over 30% in size; note: potency is the fitted concentration of half-maximal effect). The method, boiled down: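 After overnight plating of 1000 CHO-K1 cells per well, a 15-concentration compound series was applied for 3 hr at 37C. Luminescence from CellTiter-Glo, read following 30 min at room temperature, reflected cell viability.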
Test [4] can be described thus: qHTS assay to identify small molecule antagonists of the estrogen related receptor (ERR) signaling pathway from Tox21 library (AID 1224848). Note: nearly all actives have a fitted effect of over 50% in size. Note: potency is the fitted concentration of half-maximal effect. The essentials:
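Screening used an ERR reporter line supplied by NTP, exposed for 18 h at 37 C to library compounds delivered in DMSO. Signal was luciferase luminescence developed with ONE-Glo at room temperature for 30 min.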

Test [5] is described as follows: qHTS assay to identify small molecule agonists of the estrogen related receptor (ERR) signaling pathway from Tox21 library (AID 1224849; calls by dose curve; note: nearly all actives have a fitted effect of over 15% in size). To be noted: ERR reporter cell line, ONE-Glo luciferase, 18 h. The essentials: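 ERR cells, 6 h pre-incubation 37 C/5% CO2; cpd in DMSO pinned; 18 h 37 C; ONE-Glo added, 30 min RT; luminescence read. Agonist mode, qHTS.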
Test [6] is described as follows: qHTS RealTime-Glo MT Cell Viability Assay in HepG2 cells - 24 hour (AID 1224867). Note: nearly all actives have a fitted effect of over 50% in size. Note: potency is the fitted concentration of half-maximal effect. The method, boiled down: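 HepG2 cells were seeded at 600 cells/well together with NanoLuc luciferase and a cell-permeant prosubstrate, preincubated 5 h at 37 C/5% CO2, then pin-dosed with compounds in DMSO. Nonlytic luminescence from viable cells was read at each time point.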
Test [7] can be described thus: qHTS RealTime-Glo MT Cell Viability Assay in HEK293 cells - 32 hour (AID 1224868). Note: nearly all actives have a fitted effect of over 50% in size. Note: potency is the fitted concentration of half-maximal effect. The method, boiled down: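 HEK293 cells were seeded at 600 cells/well together with NanoLuc luciferase and cell-permeant prosubstrate, preincubated 5 h at 37 C/5% CO2, then given compound in DMSO by pintool. Luminescence from viable-cell prosubstrate reduction was read repeatedly over 40 h.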

A short description of test [8]: A CellTox Green Cytotoxicity Assay to monitor cytotoxicity in HEK293 cells - 0 hour (AID 1224869). Note: nearly all actives have a fitted effect of over 50% in size. The method, boiled down: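 Nonlytic real-time cytotoxicity: HEK293 + CellTox Green reagent plated, 5 h preincubation, pintool compound addition (23 nL in DMSO), 37 C for 40 h, fluorescence measured at successive time points.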
Test [9] is described as follows: qHTS RealTime-Glo MT Cell Viability Assay in HepG2 cells - 40 hour (AID 1224870). Note: nearly all actives have a fitted effect of over 50% in size. Note: potency is the fitted concentration of half-maximal effect. The method, boiled down: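 HepG2 cells mixed with RealTime-Glo MT reagents (NanoLuc plus cell-permeant prosubstrate) were seeded at 600 cells/well, incubated 5 h at 37 C/5% CO2, then pinned with compounds in DMSO; nonlytic luminescence tracked viability during 40 h treatment.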
Test [10] can be described thus: qHTS assay to identify small molecule agonists of the hypoxia (HIF-1) signaling pathway (AID 1224846; active = well fitted activation curve with a large enough effect in the signal ratio in the repeat runs, not every such curve was filed as active; the % refers to the signal ratio). The method, boiled down: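 Cell line: CellSensor HRE-bla ME-180; 2,000 cells/well; 0.5% dialyzed FBS; 5 h preincubation; DMSO compound pin transfer; 17 h, 37C, 5% CO2; CCF4-AM added; bla FRET signal scored for activation.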

“And” between values parts separate entries of the source, which are not always exact repeats. Equal values may be shown once. Records with an inconclusive call do not appear. More than one record can exist for a structure, and the calls need not agree. The source made the active and inactive calls. Unless noted, calls come from the whole dose curve; as a rule, active = well fitted curve in the direction sought with a large enough effect in the repeat runs; inconclusive = weak or mixed curves; inactive = no such curve, though single readings can be large; an effect the other way counts as inactive or inconclusive.
% is set by controls: 0 for no effect and ±100 for the full control effect.

Regarding `CC(C)(O)C(=O)Nc1ccc([N+](=O)[O-])c(C(F)(F)F)c1`, the Potency entry in [1], in test [2], in [6], in test [8] and in test [9] was “inactive” throughout. Further, the Potency in test [3] was 57.8 µM (active) and 73.6 µM (active); in [4] it was 9.89 µM (active) and 17.8 µM (active); in test [7] it was 25.1 µM (active) and 16 µM (active). Besides, the activity change, positive = activation was -39.6% (inactive) in test [5] (at 42.5 µM (top of the series)) and -47.4% (inactive) in test [5] (at 92.4 µM (top of the series)).

As for `O=C(O)c1nn(Cc2ccc(Cl)cc2Cl)c2ccccc12`, the Potency result in test [1], in [2], in test [3], in [4], in test [6] and in test [7] was “inactive” each time. For the same compound, the Potency result in [8] and in test [9] was “inactive” in each case. For the same compound, the figures for the activity change, positive = activation in test [5] (at 42.5 µM (top of the series)) and in test [5] (at 92.4 µM (top of the series)) were -5.39% (inactive) and -48% (inactive), respectively.

In the case of `CC(C)COC(=O)c1ccccc1C(=O)OCC(C)C`, the Potency result in test [1], in test [2], in test [3], in test [6], in test [7] and in test [9] was “inactive” in each case. For the same compound, in test [10], the compound was called inactive.

For `CC(C)(c1ccccc1)c1ccc(O)c(C(C)(C)c2ccccc2)c1`, the Potency is 21.7 µM (active) and 21.9 µM (active) in test [1]; 39.7 µM (active) in test [2]; 28.1 µM (active) and 56.6 µM (active) in [3]; 42.9 µM (active) and 48.6 µM (active) in test [4]; 54.4 µM (active) and 43.6 µM (active) in [6]; 19.3 µM (active) and 30.9 µM (active) in test [7]. The Potency in [9] was 49 µM (active). In addition, the activity change, positive = activation in [5] (at 92.4 µM (top of the series)) was -71.4% (inactive) and -64.9% (inactive).

Turning to `Clc1ccc(C(Cl)(Cl)Cl)cc1`, the Potency entry in [1], in test [2], in test [3], in [4], in test [6] and in test [7] was “inactive” in each case. The Potency entry in test [8] and in test [9] was “inactive” throughout. In addition, the activity change, positive = activation in test [5] (at 92.4 µM (top of the series)) is -5.48% (inactive) and 0.497% (inactive).

Take `Cc1ccc([N+](=O)[O-])cc1`: the Potency result in [1], in [2], in test [3], in [6], in test [7] and in test [9] was “inactive” throughout. Besides, the result in test [10] was inactive.

Consider `CCCCSP(=O)(SCCCC)SCCCC`, for which the Potency entry in test [1], in test [2], in [3], in test [6], in test [7] and in test [9] was “inactive” in each case. The compound was called inactive in [10].

Take `Cc1cc(Cl)ccc1N=CN(C)C`: the Potency entry in test [1], in test [2], in test [3], in [4], in [6] and in test [7] was “inactive” each time. Besides, in [9], the Potency entry is “inactive”. In [5] (at 92.4 µM (top of the series)), the activity change, positive = activation is -6.81% (inactive) and 2.85% (inactive).

For the compound `CCOS(=O)(=O)OCC`, the Potency entry in test [1], in test [2], in test [3], in test [6], in test [7] and in test [9] was “inactive” in each case. For the same compound, the result in test [10] was inactive.

Take `CCOP(=S)(OCC)OP(=S)(OCC)OCC`: the Potency entry in [1], in test [2], in [3], in test [4], in test [6] and in [7] was “inactive” each time. Also, the Potency entry in test [8] and in test [9] was “inactive” throughout. Also, the activity change, positive = activation in test [5] (at 92.4 µM (top of the series)) was -12.2% (inactive) and -0.199% (inactive).

As for `CC1=C(C(=O)Nc2ccccc2)SCCO1`, the Potency result in [1], in [2], in test [3], in [6], in test [7] and in test [8] was “inactive” each time. In addition, the Potency entry in test [9] is “inactive”. Besides, in test [5] (at 92.4 µM (top of the series)), the activity change, positive = activation was -23.3% (inactive) and -26.7% (inactive).

As to `CC1(C)C(C(=O)OC(C#N)c2cccc(Oc3ccccc3)c2)C1(C)C` (stereo unspecified), the Potency entry in test [1], in test [2], in [6], in [7], in test [8] and in test [9] was “inactive” throughout. Also, in [10], the outcome was inactive. Moreover, the Potency in test [4] was 30.9 µM (active). In addition, in [5] (at 92.4 µM (top of the series)), the activity change, positive = activation is -46.1% (inactive) and -24.4% (inactive).

With `CCCCCCCC[N+](C)(CCCCCCCC)CCCCCCCC`, the Potency in [1] is 15.5 µM (active) and 9.79 µM (active) and 19.5 µM (active); in test [2] it was “inactive and 17.9 µM (active)”; in test [3], 44.9 µM (active) and 567 nM (active) and 35.7 µM (active); in test [6] it was 10.9 µM (active) and 21.9 µM (active) and 9.77 µM (active); in test [7], 218 nM (active) and 138 nM (active) and 1.55 µM (active); in test [9], 9.75 µM (active) and 15.5 µM (active) and 8.71 µM (active). Further, the Potency result in test [8] is “inactive”.

With `C=CC(Cl)CCl` (stereo unspecified), the Potency result in test [1], in test [2], in test [3], in test [6], in test [7] and in test [9] was “inactive” throughout. The call in test [10] was inactive.

As for `CC1CC(=O)O1` (stereo unspecified), the Potency entry in test [1], in test [2], in test [3], in test [6], in test [7] and in test [9] was “inactive” in each case. Besides, the call in test [10] was inactive.

Regarding `OCCOCCO`, the Potency entry in [1], in test [2], in test [3], in test [6], in test [7] and in test [9] was “inactive” each time. In addition, the call in test [10] was inactive.

Take `CC(C)(c1ccccc1)c1ccc(O)cc1`: the Potency in [3] is 112 µM (active) and 101 µM (active); in [7] it was 27.5 µM (active). The Potency entry in test [6] and in test [9] was “inactive” each time.

Regarding `Oc1ccc(Cl)cc1Cc1ccccc1`, the Potency in test [1] was 49.6 µM (active) and inactive; in [3] it was 89.8 µM (active) and 81 µM (active); in test [6] it was “inactive and 49.6 µM (active)”; in [7] it was 21.9 µM (active) and 19.7 µM (active). Besides, the Potency entry in test [2] and in test [9] was “inactive” in each case.

`Nc1ncn[nH]1`: the Potency result in test [1], in test [2], in [3], in [6], in [7] and in test [8] was “inactive” in each case. Moreover, in test [9], the Potency entry was “inactive”.

Consider `NN=C(N)N`, for which the Potency entry in test [1], in test [2], in test [3], in test [6], in test [7] and in test [8] was “inactive” in each case. Besides, the Potency entry in [9] was “inactive”.

Turning to `N#Cc1c(Cl)c(Cl)c(Cl)c(C#N)c1Cl`, the Potency in test [1] was 3.03 µM (active) and 3.09 µM (active); in test [3] it was 55.6 µM (active); in test [6], 21.5 µM (active) and 4.9 µM (active); in test [7], 1.7 µM (active) and 1.23 µM (active); in test [9] it was 19.1 µM (active) and 3.47 µM (active).
